Most compounds without a hit are left out; they make up all but 5.9% or so of the library.
PRMT1 FP inh: PRMT1 methyltransferase inhibitors, primary screen, biochemical, fluorescence polarization; Protein arginine N-methyltransferase 1 (Homo sapiens), Q99873; inhibition, % at 2.79 µM; 370,000 compounds, 1.3% hits; recombinant PRMT1, activity-based probe fluorescence polarization;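 active = inhibition above about 21% made by adding two undisclosed values, limit read from the data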
ALR inh: inhibitors of human ALR sulfhydryl oxidase, primary screen, biochemical, H2O2 detection, HRP-luminol luminescence, single point; FAD-linked sulfhydryl oxidase ALR (Homo sapiens), P55789; purified ALR, DTT oxidation; inhibition, % (no concentration beside the values); 290,000 compounds, 3.8% hits; AID 485317, 2010;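 active = mean replicate inhibition above about 79%, with every replicate also reaching it, limit read from the data; inconclusive = only one of the two criteria met; inactive = mean below limit and not every replicate reaching it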
Target sequence (P55789 whole entry, looked up): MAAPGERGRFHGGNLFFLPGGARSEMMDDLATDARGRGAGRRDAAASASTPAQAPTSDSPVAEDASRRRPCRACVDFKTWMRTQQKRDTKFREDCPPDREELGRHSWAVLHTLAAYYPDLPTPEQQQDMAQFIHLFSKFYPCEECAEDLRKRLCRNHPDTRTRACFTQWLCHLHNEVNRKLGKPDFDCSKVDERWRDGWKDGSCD
Rtt109 Vps75: inhibitors of C. albicans Rtt109/Vps75 HAT, primary screen, biochemical, ThioGlo CoA-SH fluorescence, plate reader | purified Rtt109/Vps75, 4 h | 330,000 compounds, 0.16% hits | Histone acetyltransferase RTT109 (Candida albicans (strain SC5314 / ATCC MYA-2876)), … | inhibition, % at 34.9 µM;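 active = inhibition of at least 50% in every replicate; inconclusive = best replicate reaches 50% inhibition but some replicates fall short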
Target sequence (Q5AAJ8 whole entry, looked up): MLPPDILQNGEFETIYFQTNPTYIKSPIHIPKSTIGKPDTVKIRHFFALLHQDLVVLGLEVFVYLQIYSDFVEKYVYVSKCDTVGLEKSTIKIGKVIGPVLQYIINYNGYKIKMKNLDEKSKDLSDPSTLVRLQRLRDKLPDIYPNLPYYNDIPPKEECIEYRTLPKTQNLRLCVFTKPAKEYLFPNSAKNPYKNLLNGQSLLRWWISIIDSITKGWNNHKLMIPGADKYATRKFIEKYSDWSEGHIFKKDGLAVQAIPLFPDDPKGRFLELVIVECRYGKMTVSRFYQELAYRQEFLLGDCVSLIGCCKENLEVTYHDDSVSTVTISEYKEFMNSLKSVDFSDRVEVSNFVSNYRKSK
ABHD5-PLIN5 inh: ABHD5-PLIN5 interaction inhibitors, primary screen, cell lysate, split luciferase complementation, luminescence | Perilipin-5 (Homo sapiens) + 1-acylglycerol-3-phosphate O-acyltransferase ABHD5 (Homo … | Split G. princeps luciferase complementation, 4 h | AID 602281, 2012 | 360,000 compounds, 0.78% hits | inhibition, % at 4 µM;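 active = inhibition above the mean inhibition across every tested compound plus 3 SD, cut at about 22% in these data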;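 also: 0% = DMSO only wells and the 100% control is not disclosed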
rCAG binder: binders of r(CAG) RNA repeats, primary screen, biochemical, fluorescence | r(CAG) RNA repeat, TO-PRO-1 dye displacement fluorescence | inhibition, % at 3 µM | 370,000 compounds, 1.3% hits;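 active = inhibition above the plate cutoff, the mean of all test compounds on that plate plus 3 SD, cut at about 35% in these data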;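 also: 0% = DMSO alone and 100% = 100 µM mitoxantrone as full dye displacement; higher means more dye released from RNA so lower well fluorescence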
LANA-H2A inh: blockers of LANA interaction with H2A/H2B – biochemical, FP readout, HTS, primary screen; AID 2629, 2010; Protein LANA1 (Human herpesvirus 8 type P (isolate GK18)), Q9QR71; cell-free LANA-H2A/H2B peptide, fluorescence polarization; inhibition, % (no concentration beside the values); 320,000 compounds, 0.6% hits; in the data active = inhibition mostly above about 10%, no sharp cut-off; inactive = mostly below about 6.7%
ABHD5-PLIN5 conf: ABHD5-PLIN5 interaction inhibitors, confirmation, biochemical, luminescence; inhibition, % at 4 µM; 2,200 compounds, 67% hits; shares compounds with ABHD5-PLIN5 inh; in the data active = inhibition above about 23%;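 also: 0% = DMSO vehicle wells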
HNF4 split-luc: HNF4 dimerization inhibitors, counter-screen for ABHD5-PLIN5 interaction inhibitor project, biochemical, split-luciferase complementation, luminescence. shares compounds with ABHD5-PLIN5 inh. inhibition, % at 4 µM. 2,200 compounds, 77% hits;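 active = mean inhibition across replicate wells exceeding the computed hit threshold, cut at about 13% in these data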;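 also: light from luciferase halves that rejoin when HNF4 fusion proteins dimerize; 0% = DMSO only wells and the 100% control is not given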
* = called active by the depositor; ? = inconclusive; / = no result shown.

SMILES	PRMT1 FP inh	ALR inh	Rtt109 Vps75	ABHD5-PLIN5 inh	rCAG binder	LANA-H2A inh	ABHD5-PLIN5 conf	HNF4 split-luc
COc1ccc(NC(=O)CC2SC(=Nc3ccccc3)NC2=O)cc1 (stereo not drawn)	2	/	1	-2	-4	2	/	/
O=C(/C=C/c1ccc2c(c1)OCCO2)c1ccccc1	0	/	8	27*	4	-2	56*	43*
CC1Sc2ccc(S(=O)(=O)N3CCC(C(=O)NCc4ccc(Cl)cc4)CC3)cc2NC1=O (stereo not drawn)	2	-12	5	27*	2	6	43*	/
CCOC(=O)C(=Cc1c[nH]c2ccc(S(=O)(=O)N(C)C)cc12)C(=O)OCC	1	4	/	52*	10	-3	63*	58*
O=S(=O)(Nc1nc2ccccc2nc1NCc1ccco1)c1ccc(F)cc1	-2	1	1	25*	31	-5	5	6
CC(C)c1nnc(NC(=O)c2nc(S(=O)(=O)Cc3ccccc3)ncc2Cl)s1	7	98*	?	35*	15	/	85*	68*
C/C(=N/N=C/c1ccc(N(C)C)cc1)c1ccccc1	4	66	-6	0	3	4	/	/
CCCC(=O)N1CCC1(C)C(=O)Nc1cccc(OC(C)C)c1 (stereo not drawn)	-2	/	/	5	-3	/	/	/
CC(C(c1ccc2c(c1)OCO2)c1c(N)n(C)c(=O)n(C)c1=O)[N+](=O)[O-] (stereo not drawn)	5	-5	4	33*	2	2	6	12
CCCCCCNC(=O)c1c(N)[nH]c(C(=O)c2ccccc2)c1-c1ccc(O)cc1	8	/	/	/	/	/	/	/
CCNC(=O)C1CCCN(C(=O)c2ccc3c(c2)OCO3)CC1 (stereo not drawn)	-2	/	/	3	0	/	/	/
OCC1(CC2CCCCO2)CCN(C/C=C/c2ccccc2)CC1 (stereo not drawn)	-2	-10	-1	0	-5	2	/	/
COc1ccc(/C=C2\SC(=O)N(CCC(=O)N(C)C3CCS(=O)(=O)C3)C2=O)cc1 (stereo not drawn)	0	-2	5	-1	7	0	/	/
Cc1ccccc1CNC(=O)CN1CCCc2ccccc21	-6	/	/	/	1	/	/	/
CC(c1ccco1)N(C(=O)c1cc(Cl)cc(Cl)c1)c1ccccn1 (stereo not drawn)	1	/	-2	-10	-5	1	/	/
CC(C)CCNC(=O)c1cc(-c2ccco2)nc2ccccc12	4	13	-4	7	-3	2	/	/
CN(C)/C=N/c1nc(-c2ccc3ccccc3c2)cs1	-1	-2	-1	-20	-1	-7	/	/
COc1cc2sc(-c3ccc(S(C)(=O)=O)cc3)c(C(=O)NCc3ccc(C)o3)c2cc1OC	16	-1	-2	33*	4	-3	9	20*
CCOC(=O)[C@]12CCC=C1N(Cc1ccco1)C(=O)[C@H](CC(=O)NCc1cccc3ccccc13)C2	1	/	/	16	11	/	/	/
COc1cc(NC(=O)C/C(C)=N/NC(=O)C(=O)NC2CCCCC2)c(OC)cc1Cl	5	8	-1	24*	10	-3	6	5
CC(C)CCN(CCC(C)C)C/C(O)=C(\C#N)c1nc(-c2ccccc2)cs1	0	-1	-7	-7	5	2	/	/
Oc1c(C(c2ccccc2)N2CCOCC2)ccc2ccccc12 (stereo not drawn)	13	/	-1	40*	15	/	102*	106*
C#CCN(C[C@@H]1[C@@H](OC(=O)NCc2ccccc2F)[C@@H](OC(=O)NCc2ccccc2F)Cn2c(=O)ccc(=O)n21)S(=O)(=O)c1ccc(C)cc1	2	/	/	40*	15	/	58*	27*
O=C(c1ccccc1)N1CCN(c2ncccn2)CC1	-5	-12	-7	3	-1	1	/	/
Fc1cccc(F)c1Cn1ccc2ccc(-c3ccc4ccn(Cc5c(F)cccc5F)c4c3)cc21	-1	/	/	/	4	/	/	/
SMILES	PRMT1 FP inh	ALR inh	Rtt109 Vps75	ABHD5-PLIN5 inh	rCAG binder	LANA-H2A inh	ABHD5-PLIN5 conf	HNF4 split-luc
CN(C)CCNC(=O)c1ccc(COc2ccc(Cl)cc2Cl)cc1	0	5	/	27*	0	-2	15	2
CCCCN(C)CC(O)Cn1cc(/C=C/C(=O)c2ccc(OCC)cc2)c2ccccc21 (stereo not drawn)	/	-4	/	/	/	-6	/	/
CCC(=O)Nc1ccc2c(c1)C(=O)N(C)[C@@H]1CC[C@@H](CC(=O)NCCN3CCCCC3)O[C@H]1CO2	3	/	/	/	5	/	/	/
CCOc1ccc(C(CN2CCOCC2)C(C)=O)cc1OC (stereo not drawn)	1	/	/	34*	2	/	12	57*
CN(CCOC(=O)CC1C=CCC1)C1CN(Cc2cn(Cc3ccccc3Cl)nn2)S(=O)(=O)C1 (stereo not drawn)	-2	/	/	/	1	/	/	/
O=C(O)c1ccc(/C=C/C(=O)c2ccc3c(c2)OCCCO3)cc1	2	97*	-5	49*	9	2	48*	43*
Cc1ccn2c(Nc3ccccc3C)c(-c3cccnc3)nc2c1	-4	97*	-7	5	-9	-7	/	/
Cc1ccc(NC(=O)C2CCC(CNC(=O)[C@@H]3Cc4ccccc4CN3)CC2)c(C)c1 (stereo partly drawn)	0	-4	17	10	-9	-4	/	/
CCNc1nc(NCC)n2c(SCC(=O)Nc3ccc(F)cc3)nnc2n1	-2	11	11	-8	1	4	/	/
Cc1c(C(=O)c2ccc(F)cc2F)c2ccccn2c1CCC#N	7	/	5	1	-1	19	/	/
O=C(/C=C/c1ccc(Br)cc1)c1ccc(NC(=O)c2ccco2)cc1	-3	3	5	29*	5	0	61*	46*
CC(C)c1cc(C(C)C)c(S(=O)(=O)N2CCCC(C(=O)N3CCN(Cc4ccccc4)CC3)C2)c(C(C)C)c1 (stereo not drawn)	-1	/	/	/	7	/	/	/
COc1ccc(CN2C(=O)C(CC(=O)NCc3cccc4ccccc34)CC(C(=O)N(C(C)C)C(C)C)=C2C)cc1 (stereo not drawn)	-5	/	/	3	2	/	/	/
CC1CCCCN1S(=O)(=O)c1ccc(C(=O)N(CCCN(C)C)c2nc3ccc(Br)cc3s2)cc1 (stereo not drawn)	3	-5	24	24*	-2	-1	15	9
COc1ccc(/C=C2\SC(=O)N(CCCC(=O)Nc3ccc(C(=O)O)cc3)C2=O)cc1	2	/	/	-1	4	/	/	/
Fc1ccc(C2CC(c3ccco3)=Nc3ccccc3S2)cc1 (stereo not drawn)	71*	-4	56*	46*	-2	8	0	69*
